# Laboratory results from PubChem BioAssay (NCI).
# About 83,000 compounds went through this panel and 20% of them were active in at least one assay; those are over-represented in the sample as a whole.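 In brief: 96-well plates, 48 h treatment, single concentration, percent growth endpoint.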 Activity calls are given as the source filed them. Rule for the calls: active = growth percent below 10; inactive = the rest.
# Test system: KM12 colon
# Assay: NCI-60 one-dose screen, 48 h (100 = growth as untreated, 0 = no growth, -100 = all killed)
# Conditions: 10 µM unless noted
row,Structure (SMILES),growth
1,CCCCCCOc1ccc(/C=N/Nc2cc(C)nc3ccc(Br)cc23)cc1,-84.7% (active)
2,COc1ccc(CC(C)=C(c2ccc(OCCN(C)C)cc2)c2ccc(OCCN(C)C)cc2)cc1,75.5% (inactive)
3,CC(=O)NCCCS(=O)(=O)O,102% (inactive)
